# From PubChem
# Rows were chosen to be rich in hits. Some 7.5% of all compounds tested hit in one or more screens of this group.
# RORgamma inh – ROR gamma (mouse) transcription inhibition; P51450; Drosophila S2 Gal4-RORgamma UAS-luciferase reporter, 20 h; Potency, µM (titrated, usually from 53.6 µM), inactives show at the top dose activity change, negative = inhibition, actives largely listed as inhibitors; actives 5.4% (n = 310,000); AID 2551; further: potency means the concentration at half of the fitted maximal effect; nearly all actives have a fitted effect of over 60% in size
#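 A Gal4/UAS one-hybrid system in insect cells: metallothionein-promoter Gal4–ROR gamma fusion plus Photinus luciferase reporter. Copper sulfate 700 uM final, 20 hr ambient incubation, luminescent detection after 10 min with reagent.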
# B2AR arrestin – beta2AR (human) beta-arrestin recruitment activity. P07550. beta-arrestin recruitment to beta2AR, cell-based reporter. Potency, µM (top dose mostly 46.1 µM), inactives show at the top dose activation, actives largely listed as activators. actives 0.02% (n = 330,000). AID 492947;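 further: potency means the concentration at half of the fitted maximal effect; 0% = DMSO controls and full agonism = EC100 isoproterenol or metaproterenol; nearly all actives have a fitted effect of over 65% in size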
# ELG1 repair inh – inhibitors of ELG1-dependent DNA repair in HEK293T cells. HEK293T ELG1-luciferase reporter, luminescence, 16 h; DNA damage induced by 5-fluorouridine. Potency, µM (titrated, usually from 46.1 µM), for the others: top-dose activity change, negative = inhibition, hits mostly inhibitors. actives 2.3% (n = 330,000). AID 504467; further: potency means the concentration at half of the fitted maximal effect; nearly all actives have a fitted effect of over 55% in size
#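 Step one: seed 2,000 cells per well. Step two: pin-transfer compound or DMSO alongside 5-fluorouridine. Step three: incubate 16 hr, 37 °C, 5% CO2. Step four: add ONE-Glo, wait 30 min, read luminescence.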
# VP16 counter – inhibits Gal4-VP16 luciferase reporter, ROR gamma counter-screen | Drosophila S2 Gal4-VP16 UAS-luciferase, luminescence, 20 h | Potency, µM (doses to about 53.6 µM), for the others: top-dose activity, negative = inhibition, most hits filed as inhibitors | actives 3.5% (n = 310,000) | AID 2546;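 further: Gal4-VP16 expression switched on by copper sulfate through the metallothionein promoter; potency means the concentration at half of the fitted maximal effect; nearly all actives have a fitted effect of over 50% in size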
# TSHR antag – blocks TSH signaling through the human TSH receptor | P16473 | activity change, negative = inhibition, % at 11.5 µM | AID 504810 | TSHR-expressing cells, TSH-stimulated cAMP HTRF, 2 h; stronger effect = lower value | actives 0.2% (n = 330,000);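 active means activity change below a set negative limit, meaning inhibition stronger than a set level, cut at about -70% in these data; inconclusive means activity change between two set negative limits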
# Target sequence (P16473 whole entry, looked up): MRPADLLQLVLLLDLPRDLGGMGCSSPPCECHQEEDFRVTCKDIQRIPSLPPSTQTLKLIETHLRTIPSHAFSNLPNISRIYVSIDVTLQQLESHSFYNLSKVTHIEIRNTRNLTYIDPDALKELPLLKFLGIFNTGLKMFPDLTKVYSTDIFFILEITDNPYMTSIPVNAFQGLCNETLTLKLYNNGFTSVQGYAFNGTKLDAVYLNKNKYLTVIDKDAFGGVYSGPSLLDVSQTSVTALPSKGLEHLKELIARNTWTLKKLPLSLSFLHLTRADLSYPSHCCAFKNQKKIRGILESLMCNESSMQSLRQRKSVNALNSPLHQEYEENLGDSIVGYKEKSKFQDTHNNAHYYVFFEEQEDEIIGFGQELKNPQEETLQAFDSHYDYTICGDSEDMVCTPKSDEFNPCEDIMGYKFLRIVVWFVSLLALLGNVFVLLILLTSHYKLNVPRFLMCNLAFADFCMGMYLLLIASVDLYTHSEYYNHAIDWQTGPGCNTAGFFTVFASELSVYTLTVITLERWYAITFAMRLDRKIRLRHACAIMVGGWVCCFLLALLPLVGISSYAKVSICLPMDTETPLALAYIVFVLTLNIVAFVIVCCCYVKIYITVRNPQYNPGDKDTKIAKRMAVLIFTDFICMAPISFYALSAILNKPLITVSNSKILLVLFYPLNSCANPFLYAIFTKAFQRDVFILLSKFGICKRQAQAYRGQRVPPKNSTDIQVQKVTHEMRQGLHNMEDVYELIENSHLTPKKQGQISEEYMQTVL
#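 Cell-based HTRF cAMP assay; TSHR cells + compound, TSH EC80 (4nM final), 2 h, 37 deg C. Lysis with anti-cAMP cryptate and cAMP-d2, 30 min RT, read 665/620 nm.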
# An asterisk follows results filed as active; ? = inconclusive; . = no result given; [ ] = another dose, or the depositor's remark. Unless noted, the call rests on the fitted dose curve; in most records, active means well fitted curve in the direction sought with a large enough effect; inconclusive means small, poorly fitted or top-dose-only effect, or another doubt; inactive means no such curve, though single readings can be large; an effect the other way counts as inactive or inconclusive. Unless noted, on the % scale 0 is the no-effect control and ±100 the full control effect.
SMILES,RORgamma inh,B2AR arrestin,ELG1 repair inh,VP16 counter,TSHR antag
CCOC(=O)CN(C)C(=O)CCc1nnc(-c2ccsc2)o1,14µM*,0%,0%,?,0
S=C(Nc1ccc(Cl)cc1)N1CCCCC1,10µM*,-3%,30%,?,1
CC1CCc2nn(CC(=O)Nc3ccc(F)cc3F)cc2C1 (centres undefined),15%,0%,?,2%,-4
COc1cc([N+](=O)[O-])ccc1N1C(=O)C2C3C=CC(C4CC34)C2C1=O (centres undefined),-32%,0%,-6%,?,-4
CCCS(=O)(=O)c1ncc(Cl)c(C(=O)Nc2ccc(S(=O)(=O)Nc3ncccn3)cc2)n1,?,0%,15%,?,-5
COc1ccc([C@H]2OCC3C2CO[C@@H]3c2ccc(OC)c(OC)c2)cc1OC (some centres undefined),2%,.,.,-11%,.
COc1cc(NC(=O)C(C)C)ccc1NC(=O)c1ccco1,?,0%,?,-12%,-93*
O=C(O)c1ccc(N/N=C/c2ccncc2)cc1,-39%,0%,?,?,-1
CC(C)C[C@H](NC(=O)c1[nH]cnc1C(=O)N[C@@H](Cc1ccccc1)C(=O)OCc1ccccc1)C(=O)OC(C)(C)C,5.6µM*,0%,13%,16µM*,3
CCCCCCCC(=O)OCCOC(=O)CCCCCCC,-13%,.,.,-2%,.
COc1ccc(COc2ccccc2C(=O)NCc2ccccc2)cc1F,10%[10 µM],-2%,26µM*,-30%,3
COc1cccc(/C=N/Nc2nnc(C)n2N)c1O,2.2µM*,0%,-3%,3.2µM*,11
CCn1cc(Cl)c(C(=O)N2N=C(c3ccc4ccccc4c3)CC2c2ccccc2O)n1 (centres undefined),?,4%,?,16µM*,7
Cc1ccccc1NC(=O)COC(=O)/C=C/c1cn(-c2ccccc2)nc1-c1cccnc1,15%,-1%,?,-6%,0
O=C(NCC1CCCCC1)c1cc(S(=O)(=O)N2CCOCC2)ccc1F,.,0%,7%,.,-19
Cc1cccc(C(=O)Oc2ccc(/C=N/NC(=O)c3ccccc3O)cc2)c1,3.5µM*,-1%,?,3.5µM*,11
CC(C)(C)c1ccc(C(=O)NC(=S)Nc2nc3c(s2)CCCC3)cc1,1.8µM*,0%,?,4.5µM*,-16
Cc1ccc(C)c(CSc2nc3[nH]ncc3c(=O)[nH]2)c1,-22%,0%,?,-13%,-4
CCN1C(=O)/C(=C/c2ccc(OCc3ccc(C(=O)O)cc3)c(Cl)c2)NC1=S,2%,-1%,-6%,-9%,-31
S=c1[nH]nc(CCc2nc3ccccc3[nH]2)n1-c1ccccc1,3%,0%,-3%,-15%,-3
c1ccc2cc(CSCc3nc4ccccc4[nH]3)ccc2c1,?,0%,1%,11µM*,-6
COc1ccc(CNC(=S)N/N=C(\C)c2ccc(OC)cc2)cc1,6.3µM*,3%,3%,5µM*,-6
c1coc(CNc2ncnc3sc4c(c23)CCCCC4)c1,-18%,0%,?,7%,6
COc1ccc(N2C(=O)CC(NNc3nc4ccccc4s3)C2=O)cc1 (centres undefined),21%,0%,10%,-13%,-2
COC(=O)NC(NC(=S)Nc1cccc(C)c1)C(Cl)(Cl)Cl (centres undefined),-14%,0%,-4%,-20%,1
COc1ccc(C(=O)Nn2c(SCC(=O)NCC3CCCO3)nc3ccccc3c2=O)cc1 (centres undefined),7.1µM*,0%,?,?,6
CC[C@]12c3[nH]c4cc(-c5ccco5)ccc4c3CCN1C(=O)[C@@H](CC(=O)NCc1ccc(OC)c(OC)c1)C[C@@H]2C(=O)N1CCN(C(=O)c2ccco2)CC1,.,-1%,?,.,-12
